# Experimental data as given in the supplement of paper PMC9794691.
# Tested on: PC9
# Assay: area under confluence curve of osimertinib + compound combination regimen (DTP regrowth); compare to osimertinib-only DTP control AUC of the same experiment (AUC (confluence x time, arbitrary))
# Procedure: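 compare to osimertinib-only DTP control AUC of the same experiment; Long-term drug-tolerant persister (DTP) screen in EGFR-mutant NSCLC cell lines in 48-well plates. The test compound was given at one fixed dose with osimertinib, either upfront (from day 0 to the DTP stage at 10-21 days, then drug-free medium) or sequentially (osimertinib alone to the DTP stage, then the test compound). IncuCyte confluence was tracked until osimertinib-only controls regrew, and AUC was computed in Prism. AUC scale depends on experiment duration, so each row carries the same-experiment osimertinib-only DTP and DMSO control AUCs; combination activity = control minus combo AUC. Osimertinib dose not stated.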
# [1] = test compound dose 1000 nM, dosing schedule: sequential, osimertinib-only DTP control AUC in same experiment: 12065, DMSO control AUC in same experiment: 48219
# [2] = test compound dose 1000 nM, dosing schedule: upfront, osimertinib-only DTP control AUC in same experiment: 22645, DMSO control AUC in same experiment: 48219
structure (smiles),measurement,setting,value
COC[C@H]1Cn2cc(-c3nc(Nc4ccnn4C)ncc3C)nc2C(=O)N1Cc1ccc(F)c(F)c1 + C=CC(=O)Nc1cc(Nc2nccc(-c3cn(C)c4ccccc34)n2)c(OC)cc1N(C)CCN(C)C [osimertinib],area under confluence curve,"test compound dose 100 nM, dosing schedule: sequential, osimertinib-only DTP control AUC in same experiment: 11414, DMSO control AUC in same experiment: 31219",6430
same,area under confluence curve,"test compound dose 100 nM, dosing schedule: sequential, osimertinib-only DTP control AUC in same experiment: 14554, DMSO control AUC in same experiment: 49189",2470
same,area under confluence curve,"test compound dose 100 nM, dosing schedule: upfront, osimertinib-only DTP control AUC in same experiment: 18848, DMSO control AUC in same experiment: 31219",2020
same,area under confluence curve,"test compound dose 100 nM, dosing schedule: upfront, osimertinib-only DTP control AUC in same experiment: 24473, DMSO control AUC in same experiment: 49189",2580
CNC(=O)c1cccc(-c2ccc3c(N4CCOC[C@@H]4C)nc(N4CCOC[C@@H]4C)nc3n2)c1 + C=CC(=O)Nc1cc(Nc2nccc(-c3cn(C)c4ccccc34)n2)c(OC)cc1N(C)CCN(C)C [osimertinib],area under confluence curve,"test compound dose 100 nM, dosing schedule: sequential, osimertinib-only DTP control AUC in same experiment: 13052, DMSO control AUC in same experiment: 28334",6580
same,area under confluence curve,"test compound dose 100 nM, dosing schedule: upfront, osimertinib-only DTP control AUC in same experiment: 17920, DMSO control AUC in same experiment: 28334",14800
C=CCn1c(=O)c2cnc(Nc3ccc(N4CCN(C)CC4)cc3)nc2n1-c1cccc(C(C)(C)O)n1 + C=CC(=O)Nc1cc(Nc2nccc(-c3cn(C)c4ccccc34)n2)c(OC)cc1N(C)CCN(C)C [osimertinib],area under confluence curve,"test compound dose 100 nM, dosing schedule: sequential, osimertinib-only DTP control AUC in same experiment: 15001, DMSO control AUC in same experiment: 22064",13500
same,area under confluence curve,"test compound dose 100 nM, dosing schedule: sequential, osimertinib-only DTP control AUC in same experiment: 15044, DMSO control AUC in same experiment: 30604",11300
same,area under confluence curve,"test compound dose 100 nM, dosing schedule: upfront, osimertinib-only DTP control AUC in same experiment: 20672, DMSO control AUC in same experiment: 30604",16100
same,area under confluence curve,"test compound dose 100 nM, dosing schedule: upfront, osimertinib-only DTP control AUC in same experiment: 24924, DMSO control AUC in same experiment: 22064",20200
Cc1c[nH]c2nc(Nc3ccc(N4CCN(C)CC4)c(F)c3)nc(-c3cccc(CC#N)c3)c12 + C=CC(=O)Nc1cc(Nc2nccc(-c3cn(C)c4ccccc34)n2)c(OC)cc1N(C)CCN(C)C [osimertinib],area under confluence curve,"test compound dose 300 nM, dosing schedule: sequential, osimertinib-only DTP control AUC in same experiment: 12535, DMSO control AUC in same experiment: 43316",1010
same,area under confluence curve,"test compound dose 300 nM, dosing schedule: sequential, osimertinib-only DTP control AUC in same experiment: 15163, DMSO control AUC in same experiment: 28684",4860
same,area under confluence curve,"test compound dose 300 nM, dosing schedule: sequential, osimertinib-only DTP control AUC in same experiment: 29087, DMSO control AUC in same experiment: 30008",25200
same,area under confluence curve,"test compound dose 300 nM, dosing schedule: upfront, osimertinib-only DTP control AUC in same experiment: 15354, DMSO control AUC in same experiment: 43316",3200
same,area under confluence curve,"test compound dose 300 nM, dosing schedule: upfront, osimertinib-only DTP control AUC in same experiment: 21337, DMSO control AUC in same experiment: 28684",6800
same,area under confluence curve,"test compound dose 300 nM, dosing schedule: upfront, osimertinib-only DTP control AUC in same experiment: 34430, DMSO control AUC in same experiment: 30008",25900
COc1ccc(CCc2nc3cc(-c4c(C)noc4C)ccc3n2C[C@H](C)N2CCOCC2)cc1Cl + C=CC(=O)Nc1cc(Nc2nccc(-c3cn(C)c4ccccc34)n2)c(OC)cc1N(C)CCN(C)C [osimertinib],area under confluence curve,"test compound dose 1000 nM, dosing schedule: sequential, osimertinib-only DTP control AUC in same experiment: 4730, DMSO control AUC in same experiment: 72888",6290
same,area under confluence curve,"test compound dose 1000 nM, dosing schedule: sequential, osimertinib-only DTP control AUC in same experiment: 9508, DMSO control AUC in same experiment: 26668",9310
same,area under confluence curve,[1],13500
same,area under confluence curve,"test compound dose 1000 nM, dosing schedule: upfront, osimertinib-only DTP control AUC in same experiment: 8775, DMSO control AUC in same experiment: 72888",20400
same,area under confluence curve,"test compound dose 1000 nM, dosing schedule: upfront, osimertinib-only DTP control AUC in same experiment: 11298, DMSO control AUC in same experiment: 26668",10700
same,area under confluence curve,[2],37300
CN1CCN(c2nc(C3=C(c4c[nH]c5ccccc45)C(=O)NC3=O)c3ccccc3n2)CC1 [Sotrastaurin] + C=CC(=O)Nc1cc(Nc2nccc(-c3cn(C)c4ccccc34)n2)c(OC)cc1N(C)CCN(C)C [osimertinib],area under confluence curve,"test compound dose 1000 nM, dosing schedule: sequential, osimertinib-only DTP control AUC in same experiment: 10175, DMSO control AUC in same experiment: 27958",9060
same,area under confluence curve,"test compound dose 1000 nM, dosing schedule: upfront, osimertinib-only DTP control AUC in same experiment: 16134, DMSO control AUC in same experiment: 27958",10800
O=C(N[C@@H](C1CC1)C(F)(F)F)c1cc(-c2cnn3cc(-c4ccc(F)cc4)cnc23)cs1 + C=CC(=O)Nc1cc(Nc2nccc(-c3cn(C)c4ccccc34)n2)c(OC)cc1N(C)CCN(C)C [osimertinib],area under confluence curve,"test compound dose 1000 nM, dosing schedule: sequential, osimertinib-only DTP control AUC in same experiment: 10206, DMSO control AUC in same experiment: 18733",9160
same,area under confluence curve,"test compound dose 1000 nM, dosing schedule: upfront, osimertinib-only DTP control AUC in same experiment: 17072, DMSO control AUC in same experiment: 18733",16800
Cc1nc2nc(C)c(O[C@@H]3CCN(c4ccc(-c5ccc(CN6CCOCC6)nn5)cc4)C3)c(C)n2n1 + C=CC(=O)Nc1cc(Nc2nccc(-c3cn(C)c4ccccc34)n2)c(OC)cc1N(C)CCN(C)C [osimertinib],area under confluence curve,"test compound dose 1000 nM, dosing schedule: sequential, osimertinib-only DTP control AUC in same experiment: 10725, DMSO control AUC in same experiment: 30578",14600
same,area under confluence curve,"test compound dose 1000 nM, dosing schedule: upfront, osimertinib-only DTP control AUC in same experiment: 10245, DMSO control AUC in same experiment: 30578",12400
CN(C)C/C=C/C(=O)Nc1ccc(C(=O)Nc2cccc(Nc3ncc(Cl)c(-c4c[nH]c5ccccc45)n3)c2)cc1 + C=CC(=O)Nc1cc(Nc2nccc(-c3cn(C)c4ccccc34)n2)c(OC)cc1N(C)CCN(C)C [osimertinib],area under confluence curve,"test compound dose 1000 nM, dosing schedule: sequential, osimertinib-only DTP control AUC in same experiment: 11414, DMSO control AUC in same experiment: 31219",12600
same,area under confluence curve,"test compound dose 1000 nM, dosing schedule: upfront, osimertinib-only DTP control AUC in same experiment: 18848, DMSO control AUC in same experiment: 31219",21300
O=C(CCCCCCC(=O)Nc1ccccc1)NO [Vorinostat] + C=CC(=O)Nc1cc(Nc2nccc(-c3cn(C)c4ccccc34)n2)c(OC)cc1N(C)CCN(C)C [osimertinib],area under confluence curve,[1],7830
same,area under confluence curve,"test compound dose 1000 nM, dosing schedule: sequential, osimertinib-only DTP control AUC in same experiment: 14002, DMSO control AUC in same experiment: 31239",6670
same,area under confluence curve,"test compound dose 1000 nM, dosing schedule: upfront, osimertinib-only DTP control AUC in same experiment: 22175, DMSO control AUC in same experiment: 31239",7410
same,area under confluence curve,[2],10400
Cc1cccc(-c2[nH]c(C(C)(C)C)nc2-c2ccc3nccnc3c2)n1 + C=CC(=O)Nc1cc(Nc2nccc(-c3cn(C)c4ccccc34)n2)c(OC)cc1N(C)CCN(C)C [osimertinib],area under confluence curve,"test compound dose 1000 nM, dosing schedule: sequential, osimertinib-only DTP control AUC in same experiment: 13130, DMSO control AUC in same experiment: 20567",13600
same,area under confluence curve,"test compound dose 1000 nM, dosing schedule: sequential, osimertinib-only DTP control AUC in same experiment: 15001, DMSO control AUC in same experiment: 22064",14500
same,area under confluence curve,"test compound dose 1000 nM, dosing schedule: upfront, osimertinib-only DTP control AUC in same experiment: 18577, DMSO control AUC in same experiment: 20567",20300
same,area under confluence curve,"test compound dose 1000 nM, dosing schedule: upfront, osimertinib-only DTP control AUC in same experiment: 24924, DMSO control AUC in same experiment: 22064",25300
COc1cc2nc(C)nc(N[C@H](C)c3cc(N)cc(C(F)(F)F)c3)c2cc1O[C@H]1CCOC1 + C=CC(=O)Nc1cc(Nc2nccc(-c3cn(C)c4ccccc34)n2)c(OC)cc1N(C)CCN(C)C [osimertinib],area under confluence curve,"test compound dose 1000 nM, dosing schedule: sequential, osimertinib-only DTP control AUC in same experiment: 15163, DMSO control AUC in same experiment: 28684",11600
same,area under confluence curve,"test compound dose 1000 nM, dosing schedule: upfront, osimertinib-only DTP control AUC in same experiment: 21337, DMSO control AUC in same experiment: 28684",11000
CS(=O)(=O)CCNCc1ccc(-c2ccc3ncnc(Nc4ccc(OCc5cccc(F)c5)c(Cl)c4)c3c2)o1 [Lapatinib] + C=CC(=O)Nc1cc(Nc2nccc(-c3cn(C)c4ccccc34)n2)c(OC)cc1N(C)CCN(C)C [osimertinib],area under confluence curve,"test compound dose 1000 nM, dosing schedule: sequential, osimertinib-only DTP control AUC in same experiment: 16279, DMSO control AUC in same experiment: 29345",21600
same,area under confluence curve,"test compound dose 1000 nM, dosing schedule: upfront, osimertinib-only DTP control AUC in same experiment: 19769, DMSO control AUC in same experiment: 29345",18300
